Measured values as given in PubChem BioAssay.
The other results are listed elsewhere or left out. Active and inactive are the calls of the source.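 Rule for the calls, unless noted: active = reconfirmed compounds whose average cytotoxicity reaches 50% or more; inactive = the rest.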

What was measured:
[1] = cytotoxicity in PPC-1 cells, confirmation, cytotoxicity control for TRAIL apoptosis potentiator project, cell-based, ATP content luminescence (AID 1447); settings: PPC-1 viability, ATPlite luminescence, overnight; at 5 µM; stronger effect = higher value;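 note: 0% = DMSO-treated cells and 100% = wells holding medium but no cells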
[2] = PMA/ionomycin-induced NF-kB reporter inhibitors, Jurkat retest, confirmation, T-cell NF-kB inhibitor project, cell-based, luminescence, single concentration (AID 435020;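 active = inhibition reaching about 45% at 4 µM in either replicate, limit read from the data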;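 note: plate controls were PMA/ionomycin stimulated DMSO wells for no effect and unstimulated DMSO wells for full effect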); settings: Jurkat NF-kB luciferase, 16 h, at 4 µM, stronger effect = higher value
[3] = HIF-2a reporter inhibitor retest, confirmation, luminescence, 786-0 RCC cells (AID 651580;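 active = mean inhibition across four replicates of at least 40 percent at the single tested concentration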); settings: HIF-2a luciferase reporter luminescence, overnight, at 18.8 µM, stronger effect = higher value
[4] = HIF-1a luciferase reporter signal reduction – MiaPaCa-2 cells, single concentration, counter-screen for HIF-2a inhibitor project, confirmation (AID 651589;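 active = mean inhibition of the reporter signal across four replicates at the single tested dose of 50% or more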); settings: MiaPaCa-2 HIF-1a luciferase reporter, desferoxamine, overnight; at 18.8 µM; stronger effect = higher value
[5] = biological target: Tumor necrosis factor receptor superfamily member 10B (Homo sapiens) (UniProt O14763); assay: caspase-8 TRAIL sensitization, hit retest, confirmation, cell-based, NB7+caspase-8, with/without TRAIL, luminescence panel (AID 651596; in the data active = activity above about 50%); settings: NB7 neuroblastoma + caspase-8, TRAIL sensitization, luminescence viability, with TRAIL, mean of runs, at 10 µM, stronger effect = higher value
[6] = as above; settings: NB7 neuroblastoma + caspase-8, without TRAIL, luminescence viability, without TRAIL, mean of runs, at 10 µM
[7] = biological target: Sentrin-specific protease 8 (Homo sapiens) (UniProt Q96LD8); assay: SENP8 protease inhibitors, retest, confirmation, biochemical, luminescence, single concentration (AID 488912;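 active = mean inhibition across replicates above about 50%, limit read from the data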); settings: Recombinant SENP8, Z-RLRGG-aminoluciferin luminescence, 60 min; at 12.5 µM; stronger effect = higher value
[8] = biological target: Sentrin-specific protease 6 (Homo sapiens) (UniProt Q9GZR1); assay: SENP6 protease inhibitors, confirmation, biochemical, luminescence, single concentration (AID 488915;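 active = mean inhibition above about 50% in the one-dose retest, limit read from the data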); settings: recombinant SENP6, Z-RLRGG-aminoluciferin luminescence; at 12.5 µM; stronger effect = higher value
[9] = biological target: Sentrin-specific protease 7 (Homo sapiens) (UniProt Q9BQF6); assay: SENP7 protease inhibitors, retest, confirmation, biochemical, luminescence, single concentration (AID 488917;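 active = mean inhibition above about 50% in the one-dose retest, limit read from the data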); settings: recombinant SENP7, Z-RLRGG-aminoluciferin luminescence, 40 min; at 12.5 µM; stronger effect = higher value
[10] = biological target: Caspase-3 (Homo sapiens) (UniProt P42574); assay: caspase-3 protease inhibitors, confirmation, selectivity assay for SENP inhibitor project, biochemical, single concentration (AID 488918;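 active = mean inhibition above about 50%, limit read from the data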;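 note: plate controls were enzyme with DMSO for no effect and wells without caspase-3 for full effect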); settings: purified caspase-3, Z-DEVD-aminoluciferin luminescence, 60 min; at 12.5 µM; stronger effect = higher value
[11] = luciferase luminescence interference by compounds, confirmation, artefact control for SENP inhibitor project, biochemical, single concentration, SENP8 reaction pre-completed (AID 488919;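 active = mean inhibition above about 50% when retested at one dose, limit read from the data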;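 note: plate controls were DMSO wells with completed reaction for no effect and substrate without enzyme for full effect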); settings: Pre-incubated SENP8/Z-RLRGG-aminoluciferin, at 12.5 µM, stronger effect = higher value
[12] = Peg3 promoter reporter inhibitors, retest, confirmation, cell-based, HeLa, luciferase reporter, single concentration (AID 602417;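 active = at 20 µM dose, 40% or more inhibition averaged across four replicates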); settings: HeLa PEG-Prom luciferase reporter, luminescence, overnight; at 20 µM; stronger effect = higher value
[13] = biological target: PEG-3 (UniProt Q6IN02); assay: Peg3 promoter luciferase inhibitors, potency, dose response, cell-based, HeLa, CREF/GAPDH counter-screen panel (AID 624167); settings: CREF/GAPDH counter-screens; HeLa PEG-Prom luciferase reporter, overnight, run 1, dose range 1, at 100 µM (top of the series) unless noted
[14] = biological target: PEG-3 (UniProt Q6IN02); assay: as above; settings: CREF/GAPDH counter-screens; HeLa PEG-Prom luciferase reporter, overnight, run 2, dose range 1, at 100 µM (top of the series) unless noted
[15] = system: Rat fibroblasts (CREF); assay: as above; settings: CREF/GAPDH counter-screens; run 1, dose range 1, at 100 µM (top of the series)
[16] = system: Rat fibroblasts (CREF); assay: as above; settings: CREF/GAPDH counter-screens; run 2, dose range 1, at 100 µM (top of the series)
[17] = inhibition of Brca1/Bard1 split-luciferase complementation, confirmation, counter-screen for Mdm2/MdmX interaction inhibitor project, luminescence, single concentration (AID 504668; call rule not given here); settings: Brca1/Bard1 bimolecular luciferase complementation counterscreen, at 8 µM, stronger effect = higher value

Chain of Caspase-3 (Homo sapiens) (P42574 28-227 limits assumed): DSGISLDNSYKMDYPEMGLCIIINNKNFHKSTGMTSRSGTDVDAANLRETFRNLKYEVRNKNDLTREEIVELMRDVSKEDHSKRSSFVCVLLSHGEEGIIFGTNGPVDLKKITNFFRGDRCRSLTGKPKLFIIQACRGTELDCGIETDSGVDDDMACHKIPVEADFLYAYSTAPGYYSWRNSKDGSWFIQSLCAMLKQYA
Chain of Sentrin-specific protease 6 (Homo sapiens) (Q9GZR1 628-1112 limits assumed): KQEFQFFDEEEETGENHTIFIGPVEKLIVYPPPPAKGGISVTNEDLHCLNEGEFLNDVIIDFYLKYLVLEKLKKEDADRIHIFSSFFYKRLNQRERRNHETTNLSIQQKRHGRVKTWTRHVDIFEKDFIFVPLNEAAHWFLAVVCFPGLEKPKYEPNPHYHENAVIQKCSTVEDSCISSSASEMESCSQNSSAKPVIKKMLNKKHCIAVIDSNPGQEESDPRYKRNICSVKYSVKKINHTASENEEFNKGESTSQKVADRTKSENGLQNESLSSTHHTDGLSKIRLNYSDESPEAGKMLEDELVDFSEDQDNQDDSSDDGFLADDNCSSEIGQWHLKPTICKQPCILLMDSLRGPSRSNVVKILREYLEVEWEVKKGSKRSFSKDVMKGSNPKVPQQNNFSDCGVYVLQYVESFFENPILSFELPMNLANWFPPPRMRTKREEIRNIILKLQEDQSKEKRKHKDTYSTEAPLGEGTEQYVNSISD
Chain of Sentrin-specific protease 7 (Homo sapiens) (Q9BQF6 706-1050 limits assumed): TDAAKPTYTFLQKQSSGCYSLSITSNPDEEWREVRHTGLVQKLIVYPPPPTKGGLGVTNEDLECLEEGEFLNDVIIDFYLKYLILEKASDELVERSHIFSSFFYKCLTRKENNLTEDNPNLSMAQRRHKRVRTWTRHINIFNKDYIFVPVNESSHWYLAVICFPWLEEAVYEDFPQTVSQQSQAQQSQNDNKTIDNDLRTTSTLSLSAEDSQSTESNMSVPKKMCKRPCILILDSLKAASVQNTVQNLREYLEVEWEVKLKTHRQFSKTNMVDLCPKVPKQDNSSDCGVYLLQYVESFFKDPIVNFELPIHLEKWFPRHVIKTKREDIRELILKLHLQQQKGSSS
Chain of Sentrin-specific protease 8 (Homo sapiens) (Q96LD8 whole entry, looked up): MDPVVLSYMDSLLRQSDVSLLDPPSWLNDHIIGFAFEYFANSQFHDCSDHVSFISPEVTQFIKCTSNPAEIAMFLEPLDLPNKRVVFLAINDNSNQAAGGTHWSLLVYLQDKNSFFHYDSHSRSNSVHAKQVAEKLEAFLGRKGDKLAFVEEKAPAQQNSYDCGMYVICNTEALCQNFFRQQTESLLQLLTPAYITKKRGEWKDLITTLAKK
Chain of PEG-3 (Q6IN02 whole entry, looked up): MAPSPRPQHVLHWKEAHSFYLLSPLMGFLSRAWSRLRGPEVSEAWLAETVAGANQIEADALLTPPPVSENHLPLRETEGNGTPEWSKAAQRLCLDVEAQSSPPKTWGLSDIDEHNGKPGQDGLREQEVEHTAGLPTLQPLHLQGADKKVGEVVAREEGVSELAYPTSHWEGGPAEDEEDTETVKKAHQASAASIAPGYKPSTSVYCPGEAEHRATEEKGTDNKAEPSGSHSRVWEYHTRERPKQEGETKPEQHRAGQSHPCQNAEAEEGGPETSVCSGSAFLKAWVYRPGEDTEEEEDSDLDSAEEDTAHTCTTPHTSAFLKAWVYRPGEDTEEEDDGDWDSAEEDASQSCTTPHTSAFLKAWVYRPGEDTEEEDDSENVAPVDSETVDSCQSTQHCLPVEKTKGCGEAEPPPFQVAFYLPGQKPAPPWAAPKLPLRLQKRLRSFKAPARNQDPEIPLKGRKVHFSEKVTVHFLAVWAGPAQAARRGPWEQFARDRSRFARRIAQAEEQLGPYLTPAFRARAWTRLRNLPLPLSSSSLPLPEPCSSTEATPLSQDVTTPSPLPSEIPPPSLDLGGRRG
Chain of Tumor necrosis factor receptor superfamily member 10B (Homo sapiens) (O14763 whole entry, looked up): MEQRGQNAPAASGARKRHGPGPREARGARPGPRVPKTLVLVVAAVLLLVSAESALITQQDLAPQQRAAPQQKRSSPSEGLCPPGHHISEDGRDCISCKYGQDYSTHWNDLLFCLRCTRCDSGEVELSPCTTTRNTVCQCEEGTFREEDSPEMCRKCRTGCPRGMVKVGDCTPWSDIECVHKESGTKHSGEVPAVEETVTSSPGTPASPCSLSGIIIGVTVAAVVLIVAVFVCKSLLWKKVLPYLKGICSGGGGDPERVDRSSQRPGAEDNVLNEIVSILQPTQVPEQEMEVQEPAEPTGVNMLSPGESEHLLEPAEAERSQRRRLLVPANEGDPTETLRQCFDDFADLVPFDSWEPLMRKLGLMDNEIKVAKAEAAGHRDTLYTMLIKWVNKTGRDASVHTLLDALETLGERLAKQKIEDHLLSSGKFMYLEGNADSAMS

Structure (SMILES): COc1cc(NS(=O)(=O)c2ccc(NC(C)=O)cc2)cc(OC)c1
- cytotoxicity [1]: -8.5% (inactive)

Structure (SMILES): CNC(=O)COC(=O)c1cc(-c2ccc(OC)cc2)nc2ccccc12
- cytotoxicity [1]: 36.3% (inactive)

Structure (SMILES): O=C(CN1C(=O)c2ccccc2S1(=O)=O)N1CCc2ccccc21
- cytotoxicity [1]: 46.8% (inactive)
- inhibition [2]: 34.6% (inactive)
- inhibition [3]: 94.3% (active)
- inhibition [4]: 96% (active)

Structure (SMILES): Cc1cc(C)nc(Nc2n[nH]c(-c3ccccc3N)n2)n1
- cytotoxicity [1]: 37.6% (inactive)

Structure (SMILES): Cc1cc2c(=O)n(C)c(SCC(=O)c3cc4ccccc4o3)nc2s1
- cytotoxicity [1]: -5.6% (inactive)

Structure (SMILES): N/C(=N\OC(=O)c1ccc([N+](=O)[O-])cc1)c1ccccn1
- cytotoxicity [1]: 11.3% (inactive)

Structure (SMILES): CCCCCCCCn1c2c(c(=N)c3c1CCC3)CCCC2
- cytotoxicity [1]: 42.7% (inactive)
- inhibition [2]: 75.5% (active)

Structure (SMILES): O=C(O)c1ccc(N/N=C/c2cn(-c3ccccc3)nc2-c2cccs2)cc1
- cytotoxicity [1]: 85.2% (active)
- inhibition [2]: -14.3% (inactive)
- activity [5]: 77.9%
- activity [6]: 73.7%

Structure (SMILES): COc1ccc(-c2cc(C(=O)n3cnc4ccccc43)c3ccccc3n2)cc1
- cytotoxicity [1]: 33.1% (inactive)

Structure (SMILES): O=C(NCC12CC3CC(C1)CC(CNC(=O)N1CCCC1)(C3)C2)N1CCCC1
- cytotoxicity [1]: -1.2% (inactive)

Structure (SMILES): COc1ccc(-c2cc(C(=O)NCc3ccco3)no2)cc1OC
- cytotoxicity [1]: 17.4% (inactive)

Structure (SMILES): COC(=O)c1nc(NC(=O)c2ccc(Cl)cc2)n[nH]1
- cytotoxicity [1]: 12.1% (inactive)

Structure (SMILES): Clc1cccc(-c2nc3nc4ccccc4nc3n2Cc2ccco2)c1
- cytotoxicity [1]: -6% (inactive)

Structure (SMILES): Cc1nc(-c2ccc(Cl)cc2)sc1C(=O)NN
- cytotoxicity [1]: 57.2% (active)

Structure (SMILES): Cc1ccc(NC(=O)CS(=O)CC(=O)N(c2ccccc2)C(C)C(=O)NC2CCCC2)cc1 (stereo unspecified)
- cytotoxicity [1]: 14.8% (inactive)

Structure (SMILES): CNC(=O)CSc1nnc(CCc2ccccc2)n1-c1ccccc1
- cytotoxicity [1]: 0.9% (inactive)

Structure (SMILES): CCOc1ccc(NC(=O)NNC(=O)c2ccc(Cl)cc2Cl)cc1
- cytotoxicity [1]: -11.6% (inactive)

Structure (SMILES): c1ccc2cc3c(NCCN4CCOCC4)ccnc3cc2c1
- cytotoxicity [1]: 18% (inactive)

Structure (SMILES): Cc1ccc(-n2nc3cc(C)c(NC(=O)c4cccnc4)cc3n2)cc1
- cytotoxicity [1]: 34.7% (inactive)

Structure (SMILES): CC(Nc1nc(N2CCCC2)nc2ccccc12)c1ccccc1 (stereo unspecified)
- cytotoxicity [1]: 8.3% (inactive)

Structure (SMILES): O=C(Nc1cccc(O)c1)c1ccc(C(=O)c2ccccc2)o1
- cytotoxicity [1]: 18.6% (inactive)

Structure (SMILES): CS(=O)(=O)N1CCN(C(=O)c2cc3ccccc3oc2=O)CC1
- cytotoxicity [1]: 9.4% (inactive)

Structure (SMILES): CCCC(=O)Nc1nnc(CC(=O)OCC)s1
- cytotoxicity [1]: -5.4% (inactive)

Structure (SMILES): CS(=O)(=O)N(CC(=O)N1CCOCC1)c1ccc2c3c(cccc13)CC2
- cytotoxicity [1]: -7.5% (inactive)

Structure (SMILES): COc1cccc(/C=C/C(=O)Nc2ccc3c(c2)OCCO3)c1
- cytotoxicity [1]: 48.7% (inactive)

Structure (SMILES): CCOC(=O)c1c(C)[nH]c2c1-c1ccccc1C(=O)C2=O
- cytotoxicity [1]: 96.4% (active)

Structure (SMILES): COc1ccc(C(=O)/C=C/Nc2ccccn2)cc1
- cytotoxicity [1]: 76.8% (active)
- inhibition [2]: -78.9% (inactive)
- inhibition [7]: 97.4% (active)
- inhibition [8]: 98% (active)
- inhibition [9]: 102% (active)
- inhibition [10]: 97% (active)
- inhibition [11]: 96.4% (active)
- inhibition [12]: 57.9% (active)
- inhibition [3]: 80.7% (active)
- inhibition [4]: 79.7% (active)
- inhibition [13]: 95.5%
- inhibition [14]: 94.2%
- inhibition [15]: 96.2%
- inhibition [16]: 96.7%
- activity [5]: 81.4%
- activity [6]: 68.6%

Structure (SMILES): OCCNc1nc2ccccc2n1-c1ncnc2sc3c(c12)CCC3
- cytotoxicity [1]: -17.2% (inactive)

Structure (SMILES): COc1ccc(C2C(C#N)=C(/N=C/N3CCOCC3)OC3=C2C(=O)CC(C)(C)C3)cc1OC (stereo unspecified)
- cytotoxicity [1]: 2.1% (inactive)

Structure (SMILES): O=C(O)CCCC(=O)Nc1ccccc1-n1ccnc1
- cytotoxicity [1]: -3.3% (inactive)

Structure (SMILES): C=CCn1c(C)cc(C2=NNC(=NCC)SC2)c1C
- cytotoxicity [1]: 88% (active)
- inhibition [2]: 67.5% (active)
- inhibition [7]: -3.3% (inactive)
- inhibition [8]: 1% (inactive)
- inhibition [9]: 8% (inactive)
- inhibition [10]: 1.7% (inactive)
- inhibition [11]: -1% (inactive)
- inhibition [17]: 24.4% (active)
- inhibition [12]: 95.2% (active)
- inhibition [3]: 98.7% (active)
- inhibition [4]: 104% (active)
- inhibition [13]: 99.4%
- inhibition [14]: 98.1%
- inhibition [15]: 98.4%
- inhibition [16]: 98.1%
- activity [5]: 93.8%
- activity [6]: 90.7%

Structure (SMILES): Cn1c(=O)n(C)c2cc(S(=O)(=O)N3CCCc4ccccc43)ccc21
- cytotoxicity [1]: 14.1% (inactive)

Structure (SMILES): O=C(CSc1nnc(-c2ccc([N+](=O)[O-])cc2)o1)Nc1ccccn1
- cytotoxicity [1]: 57% (active)

Structure (SMILES): CCOC(=O)C1C(=O)OC2(CCCC2)C1C(=O)OCC (stereo unspecified)
- cytotoxicity [1]: -4.2% (inactive)

Structure (SMILES): Cn1c(C(=O)NCCCN2CCN(c3cccc(Cl)c3)CC2)cc2c(=O)n(C)c3ccccc3c21
- cytotoxicity [1]: 15% (inactive)

Structure (SMILES): CCOc1ccc(-c2ccc(SCC(=O)N3CCOCC3)nn2)cc1
- cytotoxicity [1]: 57.7% (active)

Structure (SMILES): O=C(c1ccc(F)cc1)n1c(=S)nc2ccccn21
- cytotoxicity [1]: 81.2% (active)
- inhibition [2]: -90.8% (inactive)
- inhibition [7]: 16.3% (inactive)
- inhibition [8]: 14.2% (inactive)
- inhibition [9]: 50.1% (active)
- inhibition [10]: 19.5% (inactive)
- inhibition [11]: -9.8% (inactive)

Structure (SMILES): O=C(Nc1ccn(Cc2ccccc2)n1)c1cccc(F)c1
- cytotoxicity [1]: 39.6% (inactive)

Structure (SMILES): CCOc1cc(N2CCOCC2)c(OCC)cc1NC(=O)c1cc(C)nc2ccccc12
- cytotoxicity [1]: -9.1% (inactive)

Structure (SMILES): O=C(NCc1ccc2c(c1)OCO2)c1cc([N+](=O)[O-])ccc1N1CCOCC1
- inhibition [2]: 38.1% (inactive)

Structure (SMILES): O=C(/C=C/c1ccc([N+](=O)[O-])o1)NNC(=O)c1ccc(F)cc1
- inhibition [2]: 45.4% (inactive)

Structure (SMILES): Cn1c(-c2ccco2)nc2cc3ccccc3cc21
- cytotoxicity [1]: 89.1% (active)
- inhibition [7]: 3.5% (inactive)
- inhibition [8]: 99.6% (active)
- inhibition [9]: 103% (active)
- inhibition [10]: 98.1% (active)
- inhibition [11]: 98.1% (active)

Structure (SMILES): Cc1ccc(-c2cc(C(=O)N/N=C/C=C/c3ccco3)c3ccccc3n2)cc1C
- cytotoxicity [1]: 56.4% (active)
- activity [5]: 59.7%
- activity [6]: 70.4%

Structure (SMILES): CCOc1ccccc1NC(=O)Cn1nnc(C(=O)NCc2cccs2)c1N
- inhibition [2]: 51.6% (active)

Structure (SMILES): COc1ccc(C(=O)Nc2ccccc2C(=O)N/N=C/c2ccc(O)c(OC)c2)cc1
- cytotoxicity [1]: 96.5% (active)
- inhibition [7]: 97.3% (active)
- inhibition [8]: 98.5% (active)
- inhibition [9]: 102% (active)
- inhibition [10]: 98.4% (active)
- inhibition [11]: 83.7% (active)
